In PubChem BioAssay (NCATS):
Values without a mark were called inactive. The source made the active and inactive calls. The call rests on the fitted dose curve; in most records, active means well fitted inhibition curve with a large enough effect; inconclusive means small, poorly fitted or top-dose-only effect; inactive means flat fitted curve, though single readings scatter.

Target: Luciferin 4-monooxygenase (Photinus pyralis) (UniProt P08659)
Assay: Primary firefly luciferase (FLuc) qHTS assay for identification of artifact compounds. (AID 1845220); further: nearly all actives have a fitted effect of over 60% in size;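 on activity change, negative = inhibition: plate controls were DMSO vehicle for no effect and no enzyme for full effect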
Conditions: purified firefly luciferase, luminescence, 5 min; series mostly up to 54.1 µM; activity change, negative = inhibition: at the top concentration
Summary of the method: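 D-luciferin and ATP (10 uM each, final) in Tris acetate buffer pH 7.6 were incubated with compounds for 15 min at room temperature. The reaction was started with 10 nM Photinus pyralis luciferase and luminescence read after 5 min. Percent inhibition was fitted to a 4-parameter Hill equation.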

SMILES	activity change, negative = inhibition	outcome
CC(C)(O)c1ccc2c(c1)C(O)CC1C(C)(C(=O)O)CCCC21C (centres undefined)	0.533%	–
CCC(=O)N[C@@H]1Cc2ccccc2[C@H](c2ccccc2)C1	0.141%	–
CC(=O)NCCCCn1c2c(c3ccccc31)C(=O)NCC2	–	inactive
CC(=O)OC[C@@]12[C@H](O)C[C@@H](C)[C@]3(C[C@@H](c4ccoc4)OC3=O)[C@H]1C[C@H](O)C[C@]21CO1	–	inactive [at 25.7 µM]
CC(C)C1=CCC(C)(O)C(OC2OC(CO)C(O)C(O)C2O)C1 (centres undefined)	3.2%	–
CC(C)C(=O)O[C@@H]1[C@@H](O)[C@@H](O[C@H]2O[C@H](CO)[C@@H](O)[C@H](O)[C@H]2O)O[C@H](CO)[C@H]1O	0.14% [at 25.7 µM]	–
CC(C)C1(O[C@@H]2O[C@H](CO)[C@@H](O)[C@H](O)[C@H]2O)CC=C(CO)CC1 (some centres undefined)	-9.13%	–
O=C(COc1ccc(Cl)cc1)NC1CCC(NC(=O)COc2ccc(Cl)cc2)CC1 (centres undefined)	-4.18%	–
CC1(C)CC2C(O)C3=C(CC(C)(O)C2C1)C(=O)OC3O (centres undefined)	–	inactive
COc1cccc2c1CCC[C@H]2CN(C)CCc1ccc2ccoc2c1	3.25%	–
C=C(C)[C@H]1C[C@@H](O)C(=C)CC[C@@H](O)C(=C)[C@@H](O)C1	3.08%	–
CC1(C)O[C@@]2(C)CC[C@@H]1C[C@@H]2OC1OC(CO)C(O)C(O)C1O (some centres undefined)	–	inactive
O=C(/C=C/c1ccc(O)cc1)OC[C@H]1O[C@@H](OC(=O)/C=C/c2ccccc2)[C@H](O)[C@@H](O)[C@@H]1O	2.93% [at 25.7 µM]	–
Cc1ncc([N+](=O)[O-])n1CC(O)CN1CCOCC1 (centres undefined)	4.65%	–
CC(CO[C@@H]1O[C@H](COC(=O)/C=C/c2ccc(O)c(O)c2)[C@@H](O)[C@H](O)[C@H]1O)C1(O)COC(=O)C1 (some centres undefined)	-0.909% [at 25.7 µM]	–
Cc1cn2c(N)c(Cl)cc(C(=O)NCC3CCN(CC(C)C)CC3)c2n1	–	inactive
COC(=O)C1=CO[C@@H](O[C@@H]2O[C@H](CO[C@@H]3O[C@H](COC(=O)/C=C/c4ccc(O)cc4)[C@@H](O)[C@H](O)[C@H]3O)[C@@H](O)[C@H](O)[C@H]2O)[C@@H]2C(CO)=CC[C@H]12	–	inactive [at 25.7 µM]
Nc1ncnc2c1ncn2[C@H]1CCCO1	–	inactive
CCC(C)(O)C(O)C(=O)OCc1ccc(O[C@@H]2O[C@H](CO)[C@@H](O)[C@H](O)[C@H]2O)cc1 (some centres undefined)	–	inactive [at 25.7 µM]
CC(=O)N1CCN(NC(=O)c2ccc(F)cc2)CC1	–	inactive

SMILES	activity change, negative = inhibition	outcome
COC(=O)C1(Cc2ccc(O)cc2)OC(=O)C(OC)=C1c1ccc(O)cc1 (centres undefined)	–	inactive
C=CC1C(O[C@@H]2O[C@H](CO)[C@@H](O)[C@H](O)[C@H]2O)OC=C(C(=O)OC)C1Cc1nccc2c1[nH]c1ccccc12 (some centres undefined)	–	inactive [at 25.7 µM]
CC(C)(C)c1cc(CN2CCN(CC(O)c3ccc(Cl)cc3)CC2)cc(C(C)(C)C)c1O (centres undefined)	1.84%	–
CC1(C)C(=O)N2c3ccccc3[C@]3(CC(n4cnc5ccccc5c4=O)C(=O)O3)[C@H]2N1O (some centres undefined)	–	inactive [at 25.7 µM]
CC[C@H](C)/C=C(C)/C=C/C(=O)Cc1cc(O)c(C)c(O)c1C=O	-1.99%	–
CC(=O)c1c(O)cc2c(c1C)C(=O)CC(O)C2 (centres undefined)	–	inactive
C[C@H](NCc1ccc(OCc2ccccc2F)cc1)C(N)=O	0.271%	–
COc1cc(/C=C/c2cc(O)cc(O[C@@H]3O[C@H](CO)[C@@H](O)[C@H](O)[C@H]3O)c2)ccc1O	-1.27% [at 25.7 µM]	–
CC1(C)CC[C@]2(C(=O)O)CC[C@]3(C)C(=CCC4[C@@]5(C)C[C@H](O)[C@H](O[C@@H]6OC[C@H](O)[C@H](O)[C@H]6O)[C@@](C)(CO)C5CC[C@]43C)[C@@H]2C1 (some centres undefined)	–	inactive [at 25.7 µM]
COc1cc([C@H]2OC[C@]3(OC(C)=O)[C@@H](c4ccc(O[C@@H]5O[C@H](CO)[C@@H](O)[C@H](O)[C@H]5O)c(OC)c4)OC[C@H]23)ccc1O	0.447% [at 25.7 µM]	–
CC1(C)CCC(C)(C)c2cc3c(cc21)Sc1ccccc1N=C3c1ccc(C(=O)O)cc1	0.975%	–
O=C(O)[C@H]1CCCC[C@H]1C(=O)N1CCc2ccccc2[C@H]1CN1C(=O)c2ccccc2C1=O	–	inactive
C=C1[C@H]2CC[C@]3(O)[C@@](CC[C@@H]4[C@](C)(C(=O)O)CCC[C@]43C)(C2)[C@H]1OC(=O)/C(C)=C\C	–	inactive [at 25.7 µM]
C[C@H]1[C@H](C)CC[C@]2(C(=O)O)CC[C@]3(C(=O)O)C(=CCC4[C@@]5(C)CC[C@H](O[C@@H]6O[C@H](C)[C@@H](O)[C@H](O)[C@H]6O)C(C)(C)C5CC[C@]43C)[C@H]12 (some centres undefined)	-5.56% [at 25.7 µM]	–
O=C(c1ccccn1)c1cnn2c(-c3ccncc3)ccnc12	–	inactive
COc1c(C)c2c(c(O)c1C/C=C(\C)CC/C=C(\C)CCC(=O)O)C(=O)OC2	0.868%	–
C=C1CC2(C(=O)O)CC1CCC2C1(C)CCCC2(C)C(=O)OC(O)C21 (centres undefined)	-4.53%	–
CC(C)=CC/C=C(/C)[C@H]1CC[C@]2(C)[C@@H]1[C@H](O)CC1[C@@]3(C)CC[C@H](O)C(C)(C)[C@@H]3[C@@H](O[C@@H]3O[C@H](CO)[C@@H](O)[C@H](O)[C@H]3O[C@@H]3O[C@@H](C)[C@H](O)[C@@H](O)[C@H]3O)C[C@]12C (some centres undefined)	3.74% [at 25.7 µM]	–
O=C1NC(Cc2ccc(O)cc2)C(=O)N2CCCC12 (centres undefined)	-3.33%	–
